High-throughput results from PubChem BioAssay.
Pf apPOL inh: Pf-apPOL inhibitors, biochemical, fluorescence; Plasmodium falciparum apicoplast DNA polymerase (apPOL); Recombinant Pf-apPOL, molecular beacon fluorescence, 1.5 h; inhibition, % at 10 µM; hit rate 0.25% among 210,000
mHTT-CaM PPI inh: mutant huntingtin-calmodulin interaction inhibitors – biochemical, AlphaScreen, primary screen; P42858; AlphaScreen His-mHTT/GST-CaM binding, luminescence; hit rate 3.6% among 190,000; inhibition, % at 15 µM;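 note: 0% = both proteins with DMSO and 100% = one protein alone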
The depositor's hits bear a star. Hits are enriched below; roughly 3.5% of the tested compounds scored in any of these assays. Cut-off read from the data, not from the text of the source: active = inhibition above about 50%; inactive = the rest.

CCNC(=O)C1CCN(c2nc3ccc(-c4ccc(OC)cc4)nc3s2)CC1 was read as Pf apPOL inh 7 and mHTT-CaM PPI inh 62*.
CCOc1ccccc1NC(=O)NCCC1CCN(C(=O)NC2CCCCC2)CC1 was read as Pf apPOL inh 0 and mHTT-CaM PPI inh -2.
`COc1ccccc1C1CC(c2ccc(C)cc2C)=NN1C(=O)CN1CCOCC1` (stereo not given) gave Pf apPOL inh -4 and mHTT-CaM PPI inh 63*.
O=C(Nc1cccc(-c2nc3ccccc3o2)c1)c1ccccc1I was read as Pf apPOL inh -4 and mHTT-CaM PPI inh -4.
For CC12CC(NC(=O)N1CCc1ccccc1)c1ccccc1O2 (stereo not given) the results were Pf apPOL inh 2 and mHTT-CaM PPI inh -2.
Cc1cc(C)n(-c2ccnc(NCCc3cccnc3)n2)n1 was read as Pf apPOL inh -7 and mHTT-CaM PPI inh 1.
For OCCN=C1CCc2c1[nH]c1ccc(C3CCCCC3)cc21 the results were Pf apPOL inh -5 and mHTT-CaM PPI inh 58*.
`O=C(CC1COc2ccccc2NC1=O)Nc1cccc2ccccc12` (stereo not given) gave Pf apPOL inh -80 and mHTT-CaM PPI inh 69*.
`CC1CCN(c2nnc(C(=O)NC3CC3)c3ccccc23)CC1` gave Pf apPOL inh -6 and mHTT-CaM PPI inh 10.
`CCCOc1ccc(/C=C2/N=C(c3ccccc3)OC2=O)cc1` gave Pf apPOL inh -6 and mHTT-CaM PPI inh 6.
For O=C1CN(C(=O)c2ccc(Cl)cc2)C(c2ccc(F)cc2)c2cc(F)ccc2N1 (stereo not given) the results were Pf apPOL inh -9 and mHTT-CaM PPI inh 13.
For NC(=O)C1CCN(C(=O)c2ccc3nc4cc(Cl)ccc4c(=O)n3c2)CC1 the results were Pf apPOL inh 6 and mHTT-CaM PPI inh 11.
For OC(CNC1CCCCC1)COC12CC3CC(CC(C3)C1)C2 (stereo not given) the results were Pf apPOL inh -6 and mHTT-CaM PPI inh 2.
`CC(C)CN1CCn2cc(C(=O)N3CCN(c4ccccc4Cl)CC3)nc2C1` gave Pf apPOL inh -4 and mHTT-CaM PPI inh 46.
`COc1ccc(NC(=O)N2CCN(C)c3ccccc32)cc1` gave Pf apPOL inh -3 and mHTT-CaM PPI inh 36.
Screening CCOc1cc(/C=C2/C(=O)ON=C2C)ccc1OCc1cccc(F)c1 returned Pf apPOL inh 2 and mHTT-CaM PPI inh 93*.
`O=C1N/C(=C/c2ccc(N3CCCC3)cc2)C(=O)N1Cc1ccc([N+](=O)[O-])cc1` gave Pf apPOL inh 3 and mHTT-CaM PPI inh 16.
Screening O=C(Nc1ccc2c(c1)OCO2)C1CCCN(c2cnn(Cc3ccccc3)c(=O)c2)C1 (stereo not given) returned Pf apPOL inh -2 and mHTT-CaM PPI inh 69*.
COc1ccc(OC)c(NC(=O)c2c(NC(=O)CN3CCOCC3)sc3c2CCC3)c1 was read as Pf apPOL inh -2 and mHTT-CaM PPI inh 7.
COc1ccc(Cl)cc1NC(=O)c1c(NCc2ccccn2)sc2c1CCCC2 was read as Pf apPOL inh -17 and mHTT-CaM PPI inh 75*.
`Cc1ccc(CNC(=O)C2CCN(c3cncnc3N3CCOCC3)CC2)cc1` gave Pf apPOL inh -1 and mHTT-CaM PPI inh 18.
Screening CCCCc1nc(S(=O)(=O)c2ccc(Cl)cc2)c(N(C)C)o1 returned Pf apPOL inh -8 and mHTT-CaM PPI inh 2.
For Cc1c(C2CCN(C(=O)NCC3CCCO3)CC2)noc1N (stereo not given) the results were Pf apPOL inh -4 and mHTT-CaM PPI inh -3.
`CCOC(=O)N1CCC(NC(=O)c2ccc(OCc3nc(C4CC4)cs3)cc2)CC1` gave Pf apPOL inh -16 and mHTT-CaM PPI inh -12.
`O=c1ccc(-c2ccc(Cl)cc2)nn1CCNS(=O)(=O)c1ccc2c(c1)CCCC2` gave Pf apPOL inh -10 and mHTT-CaM PPI inh 80*.
For COCCCNC(=S)NN=Cc1ccc(-c2ccc(OC)cc2)s1 the results were Pf apPOL inh -2.
`COc1cc(NC(=O)N2CCCC2c2cc(C)on2)cc(OC)c1` (stereo not given) gave Pf apPOL inh -1 and mHTT-CaM PPI inh 2.
`CN1C(=O)c2cccnc2Sc2cc(C(=O)N3CCc4ccccc43)ccc21` gave Pf apPOL inh -4 and mHTT-CaM PPI inh 0.
For CC(=O)Nc1nc(N)n(-c2ccccc2)n1 the results were Pf apPOL inh -1 and mHTT-CaM PPI inh -1.
For Cc1ccc(N2COc3cc4c(cc3C2)OCO4)cc1Cl the results were Pf apPOL inh -1 and mHTT-CaM PPI inh 18.
